This passage reports ETS1 binding intensity results from the supplement of paper PMC10681739.

Experiment [1] has as its target T1, ETS1 (UniProt P14921).
T1 sequence: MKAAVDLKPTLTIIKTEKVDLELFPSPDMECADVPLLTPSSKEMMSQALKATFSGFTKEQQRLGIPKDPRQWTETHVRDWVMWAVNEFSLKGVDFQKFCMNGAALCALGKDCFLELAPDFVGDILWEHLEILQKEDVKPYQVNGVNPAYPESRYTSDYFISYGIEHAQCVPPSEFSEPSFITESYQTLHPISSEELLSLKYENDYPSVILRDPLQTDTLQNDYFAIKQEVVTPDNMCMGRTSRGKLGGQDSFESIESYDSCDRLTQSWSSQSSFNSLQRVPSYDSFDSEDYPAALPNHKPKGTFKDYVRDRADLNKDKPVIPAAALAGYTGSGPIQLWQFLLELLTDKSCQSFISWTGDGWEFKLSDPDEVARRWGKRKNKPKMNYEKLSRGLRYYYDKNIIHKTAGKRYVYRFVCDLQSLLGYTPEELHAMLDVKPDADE
Kind of experiment: ETS1 binding intensity (PBM fluorescence), ETS1 alone (arbitrary fluorescence units); higher = stronger binding. The following applies: ETS1 concentration 1 nM; RUNX1 concentration 0 nM.

Experiment [2] deals with T1, ETS1. Kind of experiment: ETS1 binding intensity (PBM fluorescence) in presence of RUNX1, normalised to ETS1-only experiment (arbitrary fluorescence units); higher = stronger binding. The following applies: ETS1 concentration 1 nM; RUNX1 concentration 25 nM.

For the sequence CTGCTTCGGCCCGGCTTCCGCCCACAGTCAACTGCC, the ETS1 binding intensity in experiment [1] amounted to 825; in experiment [2] it was 694.

For AGGGTGTACTCGGAAGTTTCGAGTGGTTGCTTGGTT, the ETS1 binding intensity in experiment [1] was determined as 451; in experiment [2] it was 513.

GTCCCCTCCCCAGGATGTGGCCACCCGCTAGAGCAT: the ETS1 binding intensity in experiment [1] was 1030; in experiment [2] it was 1560.

Turning to ATAAAGGATGTACAGTATTTAGAGAACAGTGGTTAA, the results for the ETS1 binding intensity in experiment [1] and in experiment [2] were 553 and 485, respectively.

Take AAGGACCGACCCGTTTTCCGCCCGCAGCGGAGCTTG: the ETS1 binding intensity in experiment [1] came to 439; in experiment [2], 457.

For GCGCCATTTCCGCTGCGCAAGGCACCACAGGCCCTG, the ETS1 binding intensity in experiment [1] amounted to 1140; in experiment [2] it was 943.

With GAACCCAGGTCTGCTTCCTGTGGCCACCATCTGTGC, the ETS1 binding intensity in experiment [1] was 761; in experiment [2] it was 684.

For the sequence ACCTTCCTTCCTGCCTCCCTTGTGGCTCCAGTCCAC, the ETS1 binding intensity came to 552 in experiment [1] and 312 in experiment [2].

With CTGGAAACCATTTCCTTTGTGGCCATGAAACAATGG, the results for the ETS1 binding intensity in experiment [1] and in experiment [2] were 594 and 601, respectively.

Regarding ATGCCAAGGGACTTCCCTCCACAACCGCCCCCAGCT, the ETS1 binding intensity in experiment [1] is 642; in experiment [2] it was 529.

With AGTTTCTCCAGGAAGCGCTGAGGTTTTCTCAGAAGT, the ETS1 binding intensity is 763 in experiment [1] and 1160 in experiment [2].

Consider CCTCACAGGGACTTCCTTCCCCGCGGTTCAGGAATC, for which the ETS1 binding intensity was 444 in experiment [1] and 577 in experiment [2].

Consider TGCTCCACTCGGAAGTGGTGCCGCAGCTCTTCGATG, for which the ETS1 binding intensity in experiment [1] was found to be 697; in experiment [2], 800.

With GCTGCTGTAGTCGCTTCCTGCGGCCAGCCCGGGTTC, the ETS1 binding intensity in experiment [1] worked out at 526; in experiment [2], 528.

Regarding CGTTATTTCCGGGGCTGGGTTAACGCAGCGGTTCCA, the ETS1 binding intensity is 631 in experiment [1] and 692 in experiment [2].

GCAGGAAGACTAACACAAAACCATCAAACCACTCTG: the ETS1 binding intensity in experiment [1] amounted to 511; in experiment [2], 543.

For the sequence CCCTCTGAGACAGGATTTGCTTCCCACACAAGGCTA, the ETS1 binding intensity in experiment [1] stood at 495; in experiment [2], 629.

TACCGCTGCTTCCTGCCTGCGCGGTGAGCCTGTGCC: the ETS1 binding intensity in experiment [1] worked out at 829; in experiment [2] it was 802.
